# In PubChem BioAssay (EPA / NIEHS):
# Where “and” joins values, the source holds several entries; their conditions need not be identical. Equal entries are not always repeated. A structure can be active in one record and inactive in another. Calls of active or inactive are those of the source. How the source made its calls: active means hit-call score of the fitted dose curve at least 0.9, where 1 is the maximum; inactive means score below 0.9.
# Read-out: E-selectin (Homo sapiens) (UniProt P16581)
# Assay: BSK_IMphg_ESelectin: BioMAP Diversity Plus: IMphg Assay for Eselectin Biomarker Activity (AID 2284291)
# Settings: primary human endothelial cells with macrophages
# Experimental: BSK_IMphg is a cell-based, multiplexed-readout assay that uses venular endothelial cells and macrophages, a human vascular primary cell, with measurements taken at 24 hours after chemical dosing in a microplate: 96-well plate.BSK_IMphg_ESelectin is an assay component measured in the BSK_IMphg assay. It measures E-selectin antibody related to regulation of gene expression using ELISA technology.Data from the assay component BSK_IMphg_ESelectin was analyzed at the endpoint, BSK_IMphg_ESelectin, in the positive analysis fitting direction relative to DMSO as the negative control and baseline of activity. Using a type of binding reporter, gain or loss-of-signal activity can be used to understand protein changes. To generalize the intended target to other relatable targets, this assay endpoint is annotated to the 'cell adhesion molecules' intended target family, where the subfamily is 'selectins'.
# The levels of cell surface (or secreted, indicated by the prefix "s") biomarker endpoints were measured by ELISA. Overt cytotoxicity to cells in confluent adherent cultures (all systems other than the BT system) was assessed by measuring total protein levels using sulforhodamine B (SRB) staining in parallel cultures at the time of biomarker measurements, indicated as SRB endpoints. For proliferation assays for adherent cell types, individual cell types are cultured at sub-confluence and relative cell numbers quantified by SRB staining at time points optimized for each system (48 h: 3C and CASM3C systems; 72 h: BT and HDF3CGF systems; 96 h: SAg system). SRB was performed by staining cells with 0.1% SRB after fixation with 10% TCA and reading wells at 560 nm.Viability and proliferation of PBMC (T cells) was quantified by Alamar Blue reduction for the SAg and BT systems. For PBMC viability (referred to as PBMC Cytotoxicity within the assay endpoint names), cells were plated (75,000/well in a 96-well plate) and then chemical samples added for 1 h before addition of activators, SEB and TSST-1 (20 ng/mL final concentration each). Cells were incubated for 90 h. Then, Alamar Blue (20 uL/well) (Invitrogen, Cat DAL1100) was added for 6 h, and the plates were read with a fluorescence microplate reader at 546/580 nm (excitation/emission). For PBMC proliferation, cells were plated and activated as above but incubated for only 16 h prior to addition of Alamar Blue. Plates were read after 6 h.
# E-selectin (Homo sapiens), sequence (P16581 whole entry, looked up): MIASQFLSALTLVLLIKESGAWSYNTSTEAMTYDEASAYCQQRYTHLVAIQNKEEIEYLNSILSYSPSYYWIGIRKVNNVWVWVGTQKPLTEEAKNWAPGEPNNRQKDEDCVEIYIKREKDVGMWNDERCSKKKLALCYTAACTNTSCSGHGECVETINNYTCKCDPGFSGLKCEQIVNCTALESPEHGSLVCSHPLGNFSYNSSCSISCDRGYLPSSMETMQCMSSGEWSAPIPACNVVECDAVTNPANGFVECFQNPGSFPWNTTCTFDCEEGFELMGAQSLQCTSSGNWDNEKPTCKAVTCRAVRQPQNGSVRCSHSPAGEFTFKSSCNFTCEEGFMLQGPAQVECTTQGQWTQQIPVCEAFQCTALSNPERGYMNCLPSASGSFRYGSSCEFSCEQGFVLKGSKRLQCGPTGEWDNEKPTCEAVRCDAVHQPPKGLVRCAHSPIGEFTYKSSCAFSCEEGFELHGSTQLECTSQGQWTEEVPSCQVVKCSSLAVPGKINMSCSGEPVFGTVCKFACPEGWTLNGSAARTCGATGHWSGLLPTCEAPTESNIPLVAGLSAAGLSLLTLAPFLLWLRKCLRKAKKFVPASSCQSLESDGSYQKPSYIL
SMILES,outcome,AC50
O=C(Cl)C(F)(F)C(F)(F)C(F)(F)C(F)(F)C(F)(F)C(F)(F)F,inactive,
NCC(F)(F)C(F)(F)C(F)(F)C(F)(F)C(F)(F)C(F)(F)F,inactive,
CO[Si](C)(CCC(F)(F)C(F)(F)C(F)(F)C(F)(F)C(F)(F)C(F)(F)F)OC,inactive,
NC(=O)C(F)(F)C(F)(F)C(F)(F)C(F)(F)C(F)(F)C(F)(F)C(F)(F)F,inactive,
O=S(=O)(OCC(F)(F)F)C(F)(F)C(F)(F)C(F)(F)C(F)(F)F,inactive,
O=C(F)C1(F)C(F)(F)C(F)(F)C(F)(F)C(F)(F)C1(F)F,inactive,
OCC(O)CC(F)(F)C(F)(F)C(F)(F)C(F)(F)C(F)(F)C(F)(F)C(F)(F)C(F)(F)F (stereo not given),inactive,
COC(F)(C(F)F)C(F)(F)F (stereo not given),inactive,
O=C(O)C(F)(F)C(F)(F)C(F)(F)C(F)(F)C(F)(F)C(F)(F)C(F)F,inactive,
O=S(=O)(O)CCC(F)(F)C(F)(F)C(F)(F)C(F)(F)C(F)(F)C(F)(F)C(F)(F)C(F)(F)F,inactive,21.3 µM (active)
NC(=O)C(F)(F)C(F)(F)C(F)(F)C(F)F,inactive,
C=C(C)C(=O)OCC(F)(F)C(F)(F)C(F)(F)C(F)F,inactive,
OCC(O)CC(F)(F)C(F)(F)C(F)(F)C(F)(F)F (stereo not given),inactive,
OCC(F)(F)C(F)(F)C(F)(F)CO,inactive,
OCC(F)(F)C(F)(F)C(F)(F)C(F)(F)C(F)(F)C(F)(F)C(F)(F)C(F)(F)CO,,51.5 µM (active) and 36.1 µM (active)
NS(=O)(=O)C(F)(F)C(F)(F)C(F)(F)C(F)(F)C(F)(F)C(F)(F)F,,30 µM (active) and 21.3 µM (active)
O=C(Cl)C(F)(F)C(F)(F)C(F)(F)C(F)(F)C(F)(F)C(F)(F)C(F)(F)F,inactive,
NC(O)(C(F)(F)F)C(F)(F)F,inactive,
O=C(O)C(F)(F)OC(F)(F)C(F)(F)OC(F)(F)C(F)(F)OC(F)(F)F,inactive,
NCC(F)(F)C(F)(F)C(F)(F)C(F)(F)C(F)(F)C(F)(F)C(F)(F)C(F)(F)F,inactive,

SMILES,outcome,AC50
CNS(=O)(=O)C(F)(F)C(F)(F)C(F)(F)C(F)(F)C(F)(F)C(F)(F)C(F)(F)C(F)(F)F,,5.55 µM (active) and 8.07 µM (active)
C=CC(=O)OCCC(F)(F)C(F)(F)C(F)(F)C(F)(F)F,inactive,
OCCCC(F)(F)C(F)(F)C(F)(F)C(F)(F)C(F)(F)C(F)(F)C(F)(F)C(F)(F)F,,14.3 µM (active) and 11.4 µM (active)
O=S(=O)(O)CCC(F)(F)C(F)(F)C(F)(F)C(F)(F)F,inactive,
NC(=O)C(F)(F)C(F)(F)C(F)(F)C(F)(F)C(N)=O,inactive,
CCOC(=O)CC(=O)C(F)(F)C(F)(F)F,inactive,
O=C(O)CCC(F)(F)C(F)(F)C(F)(F)C(F)(F)C(F)(F)C(F)(F)C(F)(F)F,,2.27 µM (active) and 1.87 µM (active)
FC(F)(F)C(F)(F)C(F)(F)CC1CO1 (stereo not given),inactive,
OCC(F)(F)C(F)(F)C(F)(F)C(F)(F)C(F)(F)C(F)(F)CO,inactive,
NC(=O)C(F)(F)C(F)(F)C(F)(F)F,inactive,
C=CC(=O)OCC(F)(F)C(F)(F)C(F)(F)C(F)(F)C(F)(F)C(F)(F)C(F)(F)C(F)F,inactive,
FC(F)(F)C(F)(F)C(F)(F)C(F)(F)C(F)(F)C(F)(F)C(F)(F)CCI,inactive,
O=C(O)C(F)(F)C(F)(F)C(F)(F)OC(F)(C(F)(F)F)C(F)(F)F,inactive,
O=C(O)C(F)(F)C(F)(F)C(F)(F)OC(F)(F)F,inactive,
O=C(O)C(F)(F)C(F)(F)C(F)(F)C(=O)O,inactive,
O=C(O)CCC(F)(F)C(F)(F)C(F)(F)F,inactive,
CCN(CCO)S(=O)(=O)C(F)(F)C(F)(F)C(F)(F)C(F)(F)C(F)(F)C(F)(F)C(F)(F)C(F)(F)F,,5.54 µM (active) and 6.2 µM (active)
C[Si](Cl)(Cl)CCC(F)(F)C(F)(F)C(F)(F)C(F)(F)C(F)(F)C(F)(F)F,inactive,
C=CC(=O)OCC(F)(F)C(F)(F)C(F)(F)COC(=O)C=C,,40 µM (active) and 33.5 µM (active)
